The values below come from PubChem BioAssay (NCATS).

“And” between values parts separate entries of the source, which are not always exact repeats. Equal entries are not always repeated. Inconclusive results are not listed. Values without a mark were called inactive. The source made the active and inactive calls. The call rests on the fitted dose curve; in most records, active means well fitted cell-killing curve with a large enough effect; inconclusive means small, poorly fitted or top-dose-only effect; inactive means flat fitted curve, though single readings scatter.
Potency means the concentration at half of the fitted maximal effect.

One assay can be described thus: Cellular viability qHTS for adrenocortical cancer (ACC) cell line SW-13 (AID 1963989). Further: nearly all actives have a fitted effect of over 65% in size.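 On activity (max response): cells grown in serum-free medium with ITS supplement; on the % scale 0 is the no-effect control and ±100 the full control effect.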 The conditions noted are these: SW-13 ACC cells viability, CellTiter-Glo, 48 h; activity (max response): hits give low values. The gist of the method:
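IC50 and maximal-response values come from four-parameter logistic fits of titration data. SW-13 cells in serum-free medium received compounds (up to 46 uM final) for 48 h before CellTiter-Glo luminescence.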
(In general: Quantitative high-throughput screening tests each substance at several concentrations.)
Turning to `O=[N+]([O-])c1cc([N+](=O)[O-])c2ccccc2c1`, the activity (max response) was -5.95%.
With `Cc1cc(O)ccc1Cl`, the activity (max response) is 10.8%.
For `CN(C)CCc1c[nH]c2ccccc12`, the activity (max response) was -12.4%.
As for `CN1C(=S)CN=C(c2ccccc2)c2cc(Cl)ccc21`, the activity (max response) is -3.17%.
Take `C[N+]1(C)[C@@H]2CC[C@H]1CC(OC(=O)C(CO)c1ccccc1)C2` (stereo partly drawn): the activity (max response) was -4.66%.
For `CN1C[C@@H](NS(=O)(=O)N(C)C)C[C@@H]2c3cccc4c3c(cn4C)C[C@H]21`, the activity (max response) is -2.7%.
For the compound `CCOC(C(=O)OCCN(C)C)(c1ccccc1)c1ccccc1`, the activity (max response) is -0.322%.
For `O=c1c(C2CC(c3ccc(-c4ccc(Br)cc4)cc3)Cc3ccccc32)c(O)sc2ccccc12` (stereo not drawn), the Potency was 5.8 µM (active).
As for `CC(=O)OCC1=C(C(=O)O)N2C(=O)[C@@H](N)[C@H]2SC1`, the activity (max response) is 5.22%.
As for `C[C@@H]1CC[C@H]2[C@@H](C)C(=O)O[C@@H]3O[C@@]4(C)CC[C@@H]1[C@]32OO4`, the activity (max response) was -4.33% and -19.2%.
`CC(C)[C@]12O[C@H]1[C@@H]1O[C@@]13[C@@]1(C)CCC4=C(COC4=O)[C@@H]1C[C@@H]1O[C@@]13C2=O`: the Potency was 0.141 µM (active).
For the compound `Cc1c(Cl)c(=O)oc2cc(OP(=O)(OCCCl)OCCCl)ccc12`, the activity (max response) is -15.3%.
With `CCCOC(=O)Cc1ccc(OCC(=O)N(CC)CC)c(OC)c1`, the activity (max response) is 10.7%.
As to `CC1COC2(c3ccccc3Cl)c3cc(Cl)ccc3NC(=O)CN12` (stereo not drawn), the activity (max response) is -14.7%.
For the compound `COc1nn(CSP(=S)(OC)OC)c(=O)s1`, the Potency was 31.6 µM (active).
For `C[C@]12CC[C@H]3[C@@H](CCC4=CC(=O)CC[C@@H]43)[C@@H]1CC[C@@H]2OC(=O)CCc1ccco1`, the activity (max response) was -19.1%.
In the case of `O=C1OC(CCN2CCCCC2)OC1(c1ccccc1)c1ccccc1` (stereo not drawn), the activity (max response) was 2.23%.
On to `COc1ccc2[nH]cc(CCN(C(C)C)C(C)C)c2c1`, for which the activity (max response) is -8.69%.
For the compound `CC(C(O)c1ccccc1)N(C)C/C=C/c1ccccc1` (stereo not drawn), the activity (max response) is -14.5%.
As for `CN(C)CCc1c[nH]c2cccc(O)c12`, the activity (max response) was 3.4%.
The same measure, in the same setting: the same measure for `O=C(O)C1=CCCN(CCOC(c2ccc(C(F)(F)F)cc2)c2ccc(C(F)(F)F)cc2)C1`: -19.1%; for `CC(C)c1c(CN(C)C(C)Cc2ccccc2)n(C)n(-c2ccccc2)c1=O` (stereo not drawn): 5.24%.
For the compound `CC(C)[N+](C)(CCC(C(N)=O)(c1ccccc1)c1ccccc1)C(C)C`, the activity (max response) is 1.8%.
`CC(Cc1ccc2c(c1)OCO2)NO` (stereo not drawn): the activity (max response) is -5.75%.
`Nc1ccc([As](=O)(O)O)cc1`: the activity (max response) is 13.3%.
Consider `O=C(CBr)N1CC([N+](=O)[O-])([N+](=O)[O-])C1`, for which the activity (max response) is 7.48%.
Turning to `Nc1ccc(N)cc1`, the activity (max response) is 5.64%.
In the case of `CN[C@@H]1C[C@H]2O[C@@](C)([C@@H]1OC)n1c3ccccc3c3c4c(c5c6ccccc6n2c5c31)C(=O)NC4`, the Potency is 0.1 µM (active).
As for `NC1=NC(=O)C(c2ccccc2)O1` (stereo not drawn), the activity (max response) was 8.75%.
Consider `COc1ccc2c(C(=O)c3ccc(Cl)cc3)c(C)n(CC(=O)O)c2c1`, for which the activity (max response) is 8.1%.
On to `CCOC(=O)c1cncn1C(C)c1ccccc1` (stereo not drawn), for which the activity (max response) is 4.76%.
As to `Cc1ncc2n1-c1ccc(Cl)cc1C(c1ccccc1F)=NC2`, the activity (max response) is -18.8%.
With `Cn1c(/C=C/CO)c(CO)c2c1C(=O)C=C(N1CC1)C2=O`, the activity (max response) is -6.24%.
As to `COC(=O)c1cncn1C(C)c1ccccc1` (stereo not drawn), the activity (max response) was -8.99%.
For `C[C@H]1[C@H](O)[C@@H](C)/C=C/C=C/CC/C=C/C=C/C=C/C=C/[C@H](O[C@@H]2O[C@H](C)[C@@H](O)[C@H](N)[C@@H]2O)C[C@@H]2O[C@](O)(C[C@@H](O)[C@H](O)CC[C@@H](O)C[C@@H](O)C[C@@H](O)CC(=O)O[C@H]1C)C[C@H](O)[C@H]2C(=O)O`, the activity (max response) was -20.1%.
Regarding `CN(C)CCc1c[nH]c2ccc(O)cc12`, the activity (max response) is 2.14%.
For `CN1C(=O)CN=C(c2ccccc2)c2cc(Cl)ccc21`, the activity (max response) is 0.469%.
For `C=C(C)[C@H]1CN[C@H](C(=O)O)[C@H]1CC(=O)O`, the activity (max response) was 7.33%.
Same read-out and setting: the same measure for `O=C(CCCN1CCC(n2c(=O)[nH]c3ccccc32)CC1)c1ccc(F)cc1`: -18.7%.

A short description of a further assay: Cellular viability qHTS for adrenocortical cancer (ACC) cell line NCI-H295R (AID 1963990). Further: nearly all actives have a fitted effect of over 60% in size.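 On activity change, negative = viability loss: 0% = DMSO only wells and -100% = full killing with cytotoxic reference compound.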 The following applies: CellTiter-Glo ATP luminescence, 48 h; series mostly up to 46.1 µM; activity change, negative = viability loss: at the top concentration. The gist of the method: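 Adrenocortical carcinoma cells, suspended at 300 000 cells/mL in serum-free DMEM plus ITS, rested overnight before pin transfer of compound. After two days' incubation, ATP-dependent luminescence was recorded and curve-fitted.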
Turning to `O=[N+]([O-])c1cc([N+](=O)[O-])c2ccccc2c1`, the “activity change, negative = viability loss” value is 5.2% [at 92.7 µM].
Take `Cc1cc(O)ccc1Cl`: the “activity change, negative = viability loss” value is -1.88%.
Take `CN(C)CCc1c[nH]c2ccccc12`: the “activity change, negative = viability loss” value is -21.7% [at 178 µM].
Regarding `CN1C(=S)CN=C(c2ccccc2)c2cc(Cl)ccc21`, the “activity change, negative = viability loss” value is -25%.
`C[N+]1(C)[C@@H]2CC[C@H]1CC(OC(=O)C(CO)c1ccccc1)C2` (stereo partly drawn): the “activity change, negative = viability loss” value is -6.09%.
For `CN1C[C@@H](NS(=O)(=O)N(C)C)C[C@@H]2c3cccc4c3c(cn4C)C[C@H]21`, the “activity change, negative = viability loss” value was -0.0625%.
Still for that read-out and setting: the same measure for `CCOC(C(=O)OCCN(C)C)(c1ccccc1)c1ccccc1`: 0.616%.
Regarding `O=c1c(C2CC(c3ccc(-c4ccc(Br)cc4)cc3)Cc3ccccc32)c(O)sc2ccccc12` (stereo not drawn), the Potency is 7.31 µM (active).
As for `CC(=O)OCC1=C(C(=O)O)N2C(=O)[C@@H](N)[C@H]2SC1`, the “activity change, negative = viability loss” value was -21.9% [at 20 µM].
In the case of `C[C@@H]1CC[C@H]2[C@@H](C)C(=O)O[C@@H]3O[C@@]4(C)CC[C@@H]1[C@]32OO4`, the Potency result is “inactive”.
For `CC(C)[C@]12O[C@H]1[C@@H]1O[C@@]13[C@@]1(C)CCC4=C(COC4=O)[C@@H]1C[C@@H]1O[C@@]13C2=O`, the Potency is 0.631 µM (active).
With `Cc1c(Cl)c(=O)oc2cc(OP(=O)(OCCCl)OCCCl)ccc12`, the “activity change, negative = viability loss” value is -26.6%.
On to `CCCOC(=O)Cc1ccc(OCC(=O)N(CC)CC)c(OC)c1`, for which the “activity change, negative = viability loss” value is -15.5%.
On to `CC1COC2(c3ccccc3Cl)c3cc(Cl)ccc3NC(=O)CN12` (stereo not drawn), for which the Potency was 23.1 µM (active).
The same measure, in the same setting: the figure for `COc1nn(CSP(=S)(OC)OC)c(=O)s1` is 25.1 µM (active); for `C[C@]12CC[C@H]3[C@@H](CCC4=CC(=O)CC[C@@H]43)[C@@H]1CC[C@@H]2OC(=O)CCc1ccco1` it is 18.4 µM (active); for `O=C1OC(CCN2CCCCC2)OC1(c1ccccc1)c1ccccc1` (stereo not drawn) it is 25.9 µM (active).
As for `COc1ccc2[nH]cc(CCN(C(C)C)C(C)C)c2c1`, the “activity change, negative = viability loss” value was -21.2% [at 92.7 µM].
Still for that read-out and setting: the same measure for `CC(C(O)c1ccccc1)N(C)C/C=C/c1ccccc1` (stereo not drawn): -27.3%; for `CN(C)CCc1c[nH]c2cccc(O)c12`: -18.9% [at 92.7 µM].
On to `O=C(O)C1=CCCN(CCOC(c2ccc(C(F)(F)F)cc2)c2ccc(C(F)(F)F)cc2)C1`, for which the “activity change, negative = viability loss” value is -2.17%.
For the compound `CC(C)c1c(CN(C)C(C)Cc2ccccc2)n(C)n(-c2ccccc2)c1=O` (stereo not drawn), the “activity change, negative = viability loss” value was -0.835%.
As to `CC(C)[N+](C)(CCC(C(N)=O)(c1ccccc1)c1ccccc1)C(C)C`, the “activity change, negative = viability loss” value was -3.69%.
Take `CC(Cc1ccc2c(c1)OCO2)NO` (stereo not drawn): the “activity change, negative = viability loss” value was -12.5% [at 92.7 µM].
With `Nc1ccc([As](=O)(O)O)cc1`, the “activity change, negative = viability loss” value was -1.66%.
Regarding `O=C(CBr)N1CC([N+](=O)[O-])([N+](=O)[O-])C1`, the “activity change, negative = viability loss” value was -12.2% [at 92.7 µM].
With `Nc1ccc(N)cc1`, the “activity change, negative = viability loss” value is -11.9%.
As to `CN[C@@H]1C[C@H]2O[C@@](C)([C@@H]1OC)n1c3ccccc3c3c4c(c5c6ccccc6n2c5c31)C(=O)NC4`, the Potency was 0.282 µM (active).
As for `NC1=NC(=O)C(c2ccccc2)O1` (stereo not drawn), the “activity change, negative = viability loss” value is 1.53%.
Consider `COc1ccc2c(C(=O)c3ccc(Cl)cc3)c(C)n(CC(=O)O)c2c1`, for which the “activity change, negative = viability loss” value was 0.466%.
Regarding `CCOC(=O)c1cncn1C(C)c1ccccc1` (stereo not drawn), the “activity change, negative = viability loss” value is -18.2%.
The same measure, in the same setting: the same measure for `Cc1ncc2n1-c1ccc(Cl)cc1C(c1ccccc1F)=NC2`: -19.4%.
With `Cn1c(/C=C/CO)c(CO)c2c1C(=O)C=C(N1CC1)C2=O`, the “activity change, negative = viability loss” value was 7.33%.
For the compound `COC(=O)c1cncn1C(C)c1ccccc1` (stereo not drawn), the “activity change, negative = viability loss” value is -10.2%.
As to `C[C@H]1[C@H](O)[C@@H](C)/C=C/C=C/CC/C=C/C=C/C=C/C=C/[C@H](O[C@@H]2O[C@H](C)[C@@H](O)[C@H](N)[C@@H]2O)C[C@@H]2O[C@](O)(C[C@@H](O)[C@H](O)CC[C@@H](O)C[C@@H](O)C[C@@H](O)CC(=O)O[C@H]1C)C[C@H](O)[C@H]2C(=O)O`, the “activity change, negative = viability loss” value was -1.12%.
As to `CN(C)CCc1c[nH]c2ccc(O)cc12`, the “activity change, negative = viability loss” value was -31.3% [at 92.7 µM].
The same measure, in the same setting: the same measure for `CN1C(=O)CN=C(c2ccccc2)c2cc(Cl)ccc21`: -2.45%.
Same read-out and setting: the same measure for `C=C(C)[C@H]1CN[C@H](C(=O)O)[C@H]1CC(=O)O`: 8.19%.
On to `O=C(CCCN1CCC(n2c(=O)[nH]c3ccccc32)CC1)c1ccc(F)cc1`, for which the “activity change, negative = viability loss” value was -13.2%.
